Assay outcomes: PubChem, National Center for Advancing Translational Sciences (NCATS)
This is a sample that favours compounds with a hit; in the whole collection about 2.1% have one here.
TDP43 rescue: TDP-43 toxicity inhibition in yeast. Potency, µM (top dose mostly 46.1 µM), hits mostly activators. 410,000 compounds, 1.8% hits. AID 652104. TDP-43 expressing yeast growth rescue, BacTiter-Glo, 24 h; also: nearly all actives have a fitted effect of over 50% in size
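Cell-based yeast growth screen: TDP-43 expression induced in galactose, inoculum OD600=0.02 after raffinose pregrowth to mid-log. Read-out BacTiter-Glo luminescence at 24 hr, 30 deg C; inhibition of toxicity seen as signal increase.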
aSyn rescue: alpha-synuclein toxicity inhibition in yeast | Yeast expressing alpha-synuclein, growth rescue, BacTiter-Glo, 24 h | Potency, µM (doses to about 46.1 µM), actives largely listed as activators | 370,000 compounds, 0.14% hits | AID 652106; also: nearly all actives have a fitted effect of over 65% in size
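Rescue of yeast growth: cells expressing toxic alpha-synuclein, induced in galactose at OD600 0.02, incubated with compound 24 h at 30 C. ATP luminescence quantified growth; inhibitors of toxicity appear as activators.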
FUS yeast rescue: FUS proteinopathy suppression in yeast; S. cerevisiae FUS-expressing, growth rescue, OD600, 24 h; Potency, µM (titrated, usually from 76.6 µM), most hits filed as activators; 390,000 compounds, 0.24% hits; AID 1347120; also: nearly all actives have a fitted effect of over 55% in size
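Read-out: OD at 600 nm after 24hr at 30C, reporting rescue of FUS-induced yeast toxicity. Cells at OD 0.005 in galactose (2%) minimal medium; compounds tested in a dilution series; CP55940 titration from 92uM final as control.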
Abeta yeast res: compounds reversing amyloid beta toxicity in yeast. yeast expressing A-beta42, growth rescue, OD600, 48 h; response scale: 0% DMSO, 100% iron-clioquinol control. Potency, µM (highest dose often 46.1 µM), usual class: activators. 410,000 compounds, 0.063% hits. AID 1347071; also: nearly all actives have a fitted effect of over 55% in size
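Yeast growth medium received pinned compounds, then yeast cells expressing toxic A-beta were added; plates incubated at 30 C for 48 hr. Growth read as absorbance at 600 nm, normalized to DMSO and equimolar FeCl3 plus clioquinol controls.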
Large screens that a line does not name were inactive. Calls follow the shape of the dose curve; as a rule, active = well fitted curve in the direction sought with a large enough effect; inconclusive = small, poorly fitted or top-dose-only effect, or another doubt; inactive = no such curve, though single readings can be large; an effect the other way counts as inactive or inconclusive.

Cc1ccc(C(=O)Nc2nc3c(s2)CCCC3)o1	TDP43 rescue 14µM
O=C1c2ccsc2SCCN1Cc1ccc(Cl)cc1	TDP43 rescue 22.4µM
COC(=O)C1CN(CCc2ccccc2)CCS(=O)(=O)N1Cc1ccccc1F (stereo unspecified)	none (no result: TDP43 rescue, aSyn rescue, Abeta yeast res)
O=C(c1cccs1)N(Cc1ccco1)c1ccc(O)cc1	none (no result: TDP43 rescue, FUS yeast rescue, Abeta yeast res)
O=C(C1CCCN(c2ncnc3c2nc2n3CCCCC2)C1)N1CCN(c2cccc(Cl)c2)CC1 (stereo unspecified)	TDP43 rescue 20µM, FUS yeast rescue inconclusive (no result: Abeta yeast res)
Cc1ccnc(SCc2cc(=O)c(OC(=O)c3ccc(C)c([N+](=O)[O-])c3)co2)n1	none (no result: TDP43 rescue, aSyn rescue, Abeta yeast res)
O=C(c1ccc(N2C(=O)c3ccccc3C2=O)cc1)N1CCN(S(=O)(=O)c2ccccc2F)CC1	TDP43 rescue inconclusive, FUS yeast rescue 28.2µM
CC(=O)Nc1ccc(NC(=O)C2Cc3c(-c4cccc(C(C)=O)c4)ccnc3O2)cc1 (stereo unspecified)	none
Cc1ccc(Sc2ncccc2[N+](=O)[O-])cc1	TDP43 rescue inconclusive
CC(C)Oc1ccc(F)cc1-c1cc(C(=O)NC2CCCCC2)[nH]n1	TDP43 rescue 15.8µM
CCn1c(C)c(C)c2cc(C(=O)N3CCN(c4ccccc4)CC3)ccc21	TDP43 rescue 22µM, FUS yeast rescue inconclusive
Cc1cccc2sc(N(Cc3cccnc3)C(=O)COc3ccccc3)nc12	TDP43 rescue 11µM (no result: aSyn rescue)
Cc1csc2ncnc(N3CCN(C(=S)Nc4ccc(C(F)(F)F)cc4)CC3)c12	TDP43 rescue 13µM, FUS yeast rescue inconclusive
Cc1cc(Br)cn2c(Cc3ccsc3)c(-c3ccco3)nc12	TDP43 rescue inconclusive
Cc1ccc(-c2csc(NC(=O)C3CC(=O)N(c4ccc5c(c4)OCCO5)C3)n2)o1 (stereo unspecified)	none (no result: TDP43 rescue, FUS yeast rescue, Abeta yeast res)
CCCNC(=O)C[C@H]1CC[C@H]2[C@@H](COc3ccc(NC(=O)c4cncs4)cc3C(=O)N2C)O1	none (no result: TDP43 rescue, aSyn rescue, Abeta yeast res)
CCN=c1scc(-c2ccco2)n1/N=C/c1ccc(OC)c(O)c1	TDP43 rescue inconclusive (no result: FUS yeast rescue)
O=C(c1cccc(COc2cccc3ccccc23)c1)N1CCCC1	TDP43 rescue 22.4µM, FUS yeast rescue inconclusive
CSc1ccc(/C=C/C(=O)OCC(=O)NC2CCCC2)cc1	TDP43 rescue 20µM
Nc1ncnc2nc(-c3ccc(N4CCOCC4)nc3)cc(-c3cccc(Br)c3)c12	aSyn rescue 21µM (no result: TDP43 rescue, FUS yeast rescue, Abeta yeast res)
O=C1C(=C(c2ccccc2)N2CCOCC2)Cc2ccccc21	TDP43 rescue 13µM
Cc1nc([N+](=O)[O-])c(Br)n1Cc1ccc(Cl)c(Cl)c1	TDP43 rescue 14µM
O=C(Cc1ccccc1F)c1ccc(O)cc1O	Abeta yeast res inconclusive
O=C1CC(O)(C(F)F)Oc2ccc3ccccc3c21 (stereo unspecified)	none (no result: FUS yeast rescue)
O=S(=O)(NCCSc1ccc(Cl)cc1)c1ccc(F)cc1	TDP43 rescue 14µM
CCCN(CC(=O)Nc1cc(Cl)cc(Cl)c1)CC(=O)Nc1ccc(F)c(F)c1F	TDP43 rescue 28.2µM, Abeta yeast res inconclusive
COc1ccc(NC(=O)N(C)C[C@H]2Oc3c(NC(=O)Nc4ccc(C(F)(F)F)cc4)cccc3C(=O)N([C@H](C)CO)C[C@@H]2C)cc1	FUS yeast rescue 25µM
O=C(CCS(=O)(=O)c1nc(-c2ccc3c(c2)OCO3)cc(C(F)(F)F)n1)Nc1ccc(F)cc1F	TDP43 rescue 13µM (no result: aSyn rescue)
O=C(N[C@@H]1C/C=C\C[C@H](CC(=O)N(CCO)Cc2ccccc2)C(=O)N[C@@H](Cc2ccccc2)COC1=O)OCC1c2ccccc2-c2ccccc21	FUS yeast rescue 32µM
Cc1cc(=O)[nH]c(N/N=C/c2cc(C)n(-c3ccccc3)c2C)n1	FUS yeast rescue 32µM
O=C(Nc1cccc(C(F)(F)F)c1)C1Cc2c(-c3ccco3)ccnc2O1 (stereo unspecified)	none
CCC(CC)C(=O)Nc1cc(-c2cccc(C)c2)nn1-c1ccccc1	TDP43 rescue 13µM (no result: aSyn rescue)
CCOC(=O)c1ccccc1NC(=S)N1CC(C)CC(C)C1 (stereo unspecified)	none
CCCCCCCCCC[n+]1cc(Br)cc(Br)c1	none (no result: TDP43 rescue, FUS yeast rescue, Abeta yeast res)
Cc1[nH]n(-c2ccccc2)c(=O)c1C1(C(F)(F)F)C(=O)N(c2ccccc2)C2=C1C(=O)CC(C)(C)C2 (stereo unspecified)	FUS yeast rescue 32µM
Cc1cc(C)cc(OCC(=O)NNC(=O)c2ccccn2)c1	TDP43 rescue 20µM, aSyn rescue inconclusive, Abeta yeast res inconclusive
COc1ccc(Cn2cc(CN3[C@H](CC(C)C)COc4cc(Br)ccc4S3(=O)=O)nn2)cc1	none (no result: TDP43 rescue, aSyn rescue, Abeta yeast res)
CC1=C2NC(N)=[N+](Cc3ccc4c(c3)OCO4)CC2NOC1 (stereo unspecified)	none (no result: TDP43 rescue, aSyn rescue, Abeta yeast res)
COP1(=O)CCOCC[C@H](CC(C)C)NC(=O)[C@H](CC(C)C)N1 (stereo partly specified)	none (no result: TDP43 rescue, aSyn rescue, Abeta yeast res)
Cc1cccc2sc(NC(=O)C3CC3)nc12	TDP43 rescue 11.2µM
O=c1cc(-c2ccc(Cl)cc2)[nH]c2ccccc12	none
N#Cc1ccc(S(=O)(=O)N2CCN(c3nc(-c4cccs4)nc4ccccc34)CC2)cc1	none (no result: TDP43 rescue, FUS yeast rescue, Abeta yeast res)
COC(=O)c1sccc1S(=O)(=O)N1CCN(c2cccc(C)c2)C(C)C1 (stereo unspecified)	TDP43 rescue 14µM (no result: aSyn rescue)
O=C(N/N=C/c1cccc(Oc2ccccc2)c1)c1cc[n+]([O-])cc1	none
O=c1[nH][nH]c2c1[C@@H](c1ccc(F)cc1)O[C@H](C1CCCCC1)C2	none
COC(=O)c1ccc2nc(-c3ccccc3)c(Cc3ccc(C)cc3)n2c1	TDP43 rescue 13µM
CCCOc1ccc(-c2cc(C(C)=O)c3n(c2=O)CCC3)cc1	none (no result: TDP43 rescue, aSyn rescue, Abeta yeast res)
CCc1nnc(NC(=O)[C@@H](NC(=O)c2ccc(C(C)(C)C)cc2)C(C)C)s1	FUS yeast rescue 28.2µM
COc1ccc(NC(=S)NNC(=O)C2CC2c2ccc(C)cc2)cc1 (stereo unspecified)	TDP43 rescue inconclusive (no result: FUS yeast rescue)
Cc1ccc(-c2nc3ccccn3c2Nc2ccccc2)o1	none
O=c1c2ccc([N+](=O)[O-])cc2ncn1CCOc1ccccc1	none
CCC[C@H]1[C@@H](NCc2cccs2)CC[C@@]23CCCN2C(=O)CCC[C@@H]13	none (no result: TDP43 rescue, aSyn rescue, Abeta yeast res)
CCCCN1CCN(C(=O)c2ccc(CNC(=O)c3cccc(Br)c3)cc2)CC1	none (no result: TDP43 rescue, aSyn rescue, Abeta yeast res)
O=c1c2ccccc2nnn1CSc1ccccc1	none
Cc1ccc(Cl)cc1-n1c(CCC(=O)O)ccc1-c1cccs1	TDP43 rescue 13µM (no result: aSyn rescue)
O=C(CCCn1c2ccccc2c(=O)c2ccccc21)Nc1cccc(Cl)c1	TDP43 rescue 35.5µM, FUS yeast rescue inconclusive (no result: aSyn rescue)
CC(=O)N1N=C(c2ccco2)CC1c1ccc(C)cc1 (stereo unspecified)	none
CC1(C)Cc2cccc(OCC(=O)Nc3ccccc3F)c2O1	TDP43 rescue inconclusive, aSyn rescue inconclusive
